Experimental data: PubChem BioAssay
Unmarked numbers belong to inactive results.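 The calls were made as follows, unless noted: active = inhibition at or above 50% at 10 µM; inactive = inhibition below 50%.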

test: inhibitors of Sendai virus-induced IRF3 signaling, primary screen, TLR/RLR signaling modifier project, cell-based, Sendai virus stimulus, luciferase, 10K MLSCN set (AID 602276); details: HEK293 RL24 IRF3 luciferase reporter, at 10 µM, active compounds read high;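 also: firefly luciferase from ISG56 promoter only with Renilla not read in this screen; 0% = Sendai virus plus DMSO and 100% = medium plus DMSO without virus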

With COc1ccccc1NC(=O)C1=C(C)Nc2nnnn2C1c1ccccc1OC (stereo not given) as the compound, how does the inhibition read?
Its inhibition is 10.5%.

Which inhibition does the source give for CC(=O)NCCc1nc2ccccc2[nH]1 here?
The inhibition was 12.7%.

For S=C(c1ccc(-c2cc(Cl)ccc2Cl)o1)N1CCOCC1, which inhibition is on record?
Its inhibition is 21.6%.

Which inhibition does the source give for COc1ccc(Cl)cc1-c1n[nH]c(=S)o1 here?
The inhibition was 20.2%.

Which inhibition does the source give for O=c1[nH]c(SCc2ccccc2Cl)nc2c1CCCC2 here?
The inhibition was 10.6%.

With CSc1nc(C)cc(OCC(=O)N2CCOCC2)n1 as the compound, how does the inhibition read?
Its inhibition is 7.52%.

With CCOc1ccc(N(CC(=O)NC2CCCCC2)S(=O)(=O)c2c(C)noc2C)cc1 as the compound, how does the inhibition read?
Its inhibition is -0.99%.

Which inhibition does the source give for Oc1ccccc1-c1nnc(COc2ccc(Cl)cc2Cl)o1 here?
Its inhibition is -0.185%.

For CC(=O)NC(C)c1nc2ccccc2n1C(C)C (stereo not given), which inhibition is on record?
Its inhibition is 14.5%.

For CC1CCCCC1NC(=O)CCCc1nc2ccccc2c(=O)[nH]1 (stereo not given), which inhibition is on record?
Its inhibition is 7.71%.

With c1ccc(-n2ncc3c(N4CCCCC4)ncnc32)cc1 as the compound, how does the inhibition read?
The inhibition was 49.8%.

For c1cc(CNc2ccc3c(c2)OCO3)ccn1, which inhibition is on record?
Its inhibition is -9.22%.

For O=C(CCn1c(=O)oc2ccccc21)N1CCCCCC1, which inhibition is on record?
Its inhibition is -8.11%.

With COc1ccccc1C(=O)N1CCN(C(=O)c2ccncc2)CC1 as the compound, how does the inhibition read?
The inhibition was 8.46%.

Which inhibition does the source give for O=C(NC1CCCC1)C1CCCN(S(=O)(=O)c2cccc3cccnc23)C1 (stereo not given) here?
The inhibition was -0.271%.

With N#Cc1c(-c2ccccc2)nc(N2CCCCCC2)[nH]c1=O as the compound, how does the inhibition read?
Its inhibition is 6.52%.

For O=C(NC1CCCCC1)n1c(=O)oc2ccc(Cl)cc21, which inhibition is on record?
Its inhibition is -1.88%.

With O=C(Nc1ccccc1N1CCOCC1)c1ccc2ccccc2n1 as the compound, how does the inhibition read?
Its inhibition is -13.5%.

Which inhibition does the source give for O=C(Nc1ccc(F)cc1)N(CCCN1CCOCC1)Cc1cc2cc3c(cc2[nH]c1=O)OCO3 here?
Its inhibition is 15.6%.

Which inhibition does the source give for COc1c(S(=O)(=O)n2nc(C)cc2C)ccc(Cl)c1Cl here?
The inhibition was -8.21%.

Which inhibition does the source give for CCn1c(SCC(=O)Nc2ccc(Cl)cc2)nnc1C1CC1 here?
The inhibition was 4.41%.

With COc1cc2cc(C(c3nnnn3C3CCCC3)N(C)C3CCCCC3)c(=O)[nH]c2cc1OC (stereo not given) as the compound, how does the inhibition read?
The inhibition was 12.4%.

For COc1ccccc1OCCOCCn1cnc2ccccc2c1=O, which inhibition is on record?
Its inhibition is 10.3%.

Which inhibition does the source give for Cc1cccnc1NC(=O)CCCN1C(=O)c2ccccc2C1=O here?
Its inhibition is 11.3%.

For CCC1CCCCN1C(=O)C1CC(c2cc(Cl)c(OC)cc2OC)=NO1 (stereo not given), which inhibition is on record?
The inhibition was -1.49%.

With CCOCCCNC(=O)C1CCC(CNS(=O)(=O)c2cccc3nsnc23)CC1 (stereo not given) as the compound, how does the inhibition read?
The inhibition was 8.12%.

For C=CCn1c(SCC(=O)NCC2CCCO2)nc2scc(-c3ccco3)c2c1=O (stereo not given), which inhibition is on record?
The inhibition was 11.9%.

For CC1=C(C)CC2C(=O)N(c3cccc4ccccc34)C(=O)C2C1 (stereo not given), which inhibition is on record?
Its inhibition is 0.65%.

For O=C(O)c1ccc(-c2ccc(O)c(F)c2)cc1, which inhibition is on record?
The inhibition was -3.64%.

With COC(=O)c1ccccc1NC(=O)N1CCCC1 as the compound, how does the inhibition read?
Its inhibition is -4.5%.

For Cc1ccc(-n2c(Cn3cnc4ccccc43)nnc2SCC(=O)O)cc1, which inhibition is on record?
The inhibition was 15.2%.

Which inhibition does the source give for Cc1ccc2c(c1C)NC(=O)C2(O)CC(=O)c1ccc2c(c1)OCO2 (stereo not given) here?
Its inhibition is 11.2%.

With CC1=C(C(=O)Nc2cccnc2)C(c2ccc(C(C)C)cc2)n2ncnc2N1 (stereo not given) as the compound, how does the inhibition read?
The inhibition was 1.35%.

Which inhibition does the source give for c1ccc(CCn2nnnc2CN2CCN(C3CCCC3)CC2)cc1 here?
The inhibition was -0.279%.

Which inhibition does the source give for CN(C(=O)c1ccccc1Cl)c1ccccc1 here?
The inhibition was 15%.

Which inhibition does the source give for O=S(=O)(c1ccc(-c2csc(-c3cccnc3)n2)cc1)N1CCCCC1 here?
Its inhibition is -0.353%.

Which inhibition does the source give for O=C(c1cnn2c(C(F)(F)F)cc(-c3ccco3)nc12)N1CCc2ccccc2C1 here?
Its inhibition is -19%.

With COc1ccc(CCNc2oc(COc3ccccc3Cl)nc2C#N)cc1OC as the compound, how does the inhibition read?
The inhibition was 1.77%.

For Cc1ccc(-c2nnc(N(C)C(=O)c3ccccn3)s2)cn1, which inhibition is on record?
Its inhibition is -13%.

For Cn1c(=O)c2c(-c3ccccc3)n(CCCN3CCOCC3)cc2n(C)c1=O, which inhibition is on record?
Its inhibition is -9.43%.

test: inhibitors of poly I:C-induced TLR3 signaling, primary screen, cell-based, poly I:C stimulus, luciferase, 10K MLSCN set (AID 602277;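 active = inhibition of the reporter signal at or above 50%; inactive = inhibition below 50%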); details: HEK293-TLR3 RL24 IRF3 luciferase reporter, at 10 µM, active compounds read high

For COc1ccccc1NC(=O)C1=C(C)Nc2nnnn2C1c1ccccc1OC (stereo not given), which inhibition is on record?
Its inhibition is 33.5%.

Which inhibition does the source give for CC(=O)NCCc1nc2ccccc2[nH]1 here?
The inhibition was 33.6%.

Which inhibition does the source give for S=C(c1ccc(-c2cc(Cl)ccc2Cl)o1)N1CCOCC1 here?
Its inhibition is 8.92%.

For COc1ccc(Cl)cc1-c1n[nH]c(=S)o1, which inhibition is on record?
The inhibition was 23.5%.

With O=c1[nH]c(SCc2ccccc2Cl)nc2c1CCCC2 as the compound, how does the inhibition read?
Its inhibition is 4.88%.

With CSc1nc(C)cc(OCC(=O)N2CCOCC2)n1 as the compound, how does the inhibition read?
Its inhibition is 23.9%.

For CCOc1ccc(N(CC(=O)NC2CCCCC2)S(=O)(=O)c2c(C)noc2C)cc1, which inhibition is on record?
The inhibition was 17.1%.

With Oc1ccccc1-c1nnc(COc2ccc(Cl)cc2Cl)o1 as the compound, how does the inhibition read?
The inhibition was -1.08%.

Which inhibition does the source give for CC(=O)NC(C)c1nc2ccccc2n1C(C)C (stereo not given) here?
The inhibition was 42.2%.

With CC1CCCCC1NC(=O)CCCc1nc2ccccc2c(=O)[nH]1 (stereo not given) as the compound, how does the inhibition read?
The inhibition was 17.2%.

With c1ccc(-n2ncc3c(N4CCCCC4)ncnc32)cc1 as the compound, how does the inhibition read?
Its inhibition is 10.6%.

Which inhibition does the source give for c1cc(CNc2ccc3c(c2)OCO3)ccn1 here?
The inhibition was 13.6%.

Which inhibition does the source give for O=C(CCn1c(=O)oc2ccccc21)N1CCCCCC1 here?
The inhibition was -6.91%.

Which inhibition does the source give for COc1ccccc1C(=O)N1CCN(C(=O)c2ccncc2)CC1 here?
Its inhibition is 6.89%.

With O=C(NC1CCCC1)C1CCCN(S(=O)(=O)c2cccc3cccnc23)C1 (stereo not given) as the compound, how does the inhibition read?
Its inhibition is 28.5%.

With N#Cc1c(-c2ccccc2)nc(N2CCCCCC2)[nH]c1=O as the compound, how does the inhibition read?
Its inhibition is 14.7%.

For O=C(NC1CCCCC1)n1c(=O)oc2ccc(Cl)cc21, which inhibition is on record?
Its inhibition is -13.8%.

With O=C(Nc1ccccc1N1CCOCC1)c1ccc2ccccc2n1 as the compound, how does the inhibition read?
The inhibition was -46%.

With O=C(Nc1ccc(F)cc1)N(CCCN1CCOCC1)Cc1cc2cc3c(cc2[nH]c1=O)OCO3 as the compound, how does the inhibition read?
The inhibition was 28.6%.

With COc1c(S(=O)(=O)n2nc(C)cc2C)ccc(Cl)c1Cl as the compound, how does the inhibition read?
The inhibition was 15.5%.

With CCn1c(SCC(=O)Nc2ccc(Cl)cc2)nnc1C1CC1 as the compound, how does the inhibition read?
Its inhibition is 17.1%.

For COc1cc2cc(C(c3nnnn3C3CCCC3)N(C)C3CCCCC3)c(=O)[nH]c2cc1OC (stereo not given), which inhibition is on record?
Its inhibition is 22%.

For COc1ccccc1OCCOCCn1cnc2ccccc2c1=O, which inhibition is on record?
The inhibition was 12.5%.

For Cc1cccnc1NC(=O)CCCN1C(=O)c2ccccc2C1=O, which inhibition is on record?
The inhibition was 10.4%.

For CCC1CCCCN1C(=O)C1CC(c2cc(Cl)c(OC)cc2OC)=NO1 (stereo not given), which inhibition is on record?
The inhibition was -30.3%.

For CCOCCCNC(=O)C1CCC(CNS(=O)(=O)c2cccc3nsnc23)CC1 (stereo not given), which inhibition is on record?
The inhibition was 22.9%.

With C=CCn1c(SCC(=O)NCC2CCCO2)nc2scc(-c3ccco3)c2c1=O (stereo not given) as the compound, how does the inhibition read?
The inhibition was 13.5%.

Which inhibition does the source give for CC1=C(C)CC2C(=O)N(c3cccc4ccccc34)C(=O)C2C1 (stereo not given) here?
Its inhibition is 28.7%.

For O=C(O)c1ccc(-c2ccc(O)c(F)c2)cc1, which inhibition is on record?
The inhibition was 17.3%.

With COC(=O)c1ccccc1NC(=O)N1CCCC1 as the compound, how does the inhibition read?
The inhibition was 0.116%.

With Cc1ccc(-n2c(Cn3cnc4ccccc43)nnc2SCC(=O)O)cc1 as the compound, how does the inhibition read?
Its inhibition is 21.8%.

Which inhibition does the source give for Cc1ccc2c(c1C)NC(=O)C2(O)CC(=O)c1ccc2c(c1)OCO2 (stereo not given) here?
The inhibition was 25.3%.

For CC1=C(C(=O)Nc2cccnc2)C(c2ccc(C(C)C)cc2)n2ncnc2N1 (stereo not given), which inhibition is on record?
The inhibition was 20%.

With c1ccc(CCn2nnnc2CN2CCN(C3CCCC3)CC2)cc1 as the compound, how does the inhibition read?
Its inhibition is 20.4%.

Which inhibition does the source give for CN(C(=O)c1ccccc1Cl)c1ccccc1 here?
The inhibition was 18.4%.

Which inhibition does the source give for O=S(=O)(c1ccc(-c2csc(-c3cccnc3)n2)cc1)N1CCCCC1 here?
Its inhibition is -37.2%.

Which inhibition does the source give for O=C(c1cnn2c(C(F)(F)F)cc(-c3ccco3)nc12)N1CCc2ccccc2C1 here?
Its inhibition is -13.6%.

Which inhibition does the source give for COc1ccc(CCNc2oc(COc3ccccc3Cl)nc2C#N)cc1OC here?
Its inhibition is -11%.

With Cc1ccc(-c2nnc(N(C)C(=O)c3ccccn3)s2)cn1 as the compound, how does the inhibition read?
The inhibition was -49%.

With Cn1c(=O)c2c(-c3ccccc3)n(CCCN3CCOCC3)cc2n(C)c1=O as the compound, how does the inhibition read?
Its inhibition is -18.1%.
